The record followed here is PubChem BioAssay (NCATS).

Each structure is given as a SMILES string. Inconclusive results are not listed. Active and inactive are the calls of the source. Unless noted, calls come from the whole dose curve; as a rule, active = well fitted curve in the direction sought with a large enough effect; inconclusive = small, poorly fitted or top-dose-only effect, or another doubt; inactive = no such curve, though single readings can be large; an effect the other way counts as inactive or inconclusive.

Assay [1] has as its target Estrogen receptor (Homo sapiens) (UniProt P03372). Nature of the assay: qHTS assay for small molecule agonists of estrogen receptor alpha signaling (AID 588514; calls by dose curve;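 note: 0% = vehicle only and 100% = reference agonist; nearly all actives have a fitted effect of over 70% in size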). The method in brief:
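Cells were plated at 5000/well, incubated 4 hrs at 37 C, dosed with compound titration series, incubated 18 hrs at 37 C, loaded with CCF4 dye for 2 hrs at RT, then fluorescence was read.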
On the technique in general: qHTS replaces the single test concentration by a dilution series.

The target in assay [2] is Glucocorticoid receptor (Homo sapiens) (UniProt P04150). Description: qHTS assay for small molecule agonists of glucocorticoid receptor signaling (AID 588532; active = well fitted curve in the direction sought with a large enough effect in the signal ratio, with a control signal flat; the % refers to the signal ratio;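 note: 100% = dexamethasone at 0.1 µM and 0% = DMSO only wells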). The conditions noted are these: HeLa MMTV-bla, beta-lactamase ratio, agonist, 18 h; activation: stronger effect = higher value, percent of dexamethasone control, DMSO zero. The method in brief:
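Agonist-mode qHTS: GRE-driven beta-lactamase in HeLa cells exposed 18 h to titrated compounds (up to 92 uM), then CCF4 ratio read after 2 h at RT; Hill-fitted EC50, efficacy relative to 0.1 uM dexamethasone.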

Assay [3] has as its target Peroxisome proliferator-activated receptor delta (Homo sapiens) (UniProt Q03181). Description: qHTS assay for small molecule agonists of peroxisome proliferator-activated receptor delta signaling (AID 588534; calls by dose curve;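 note: 0% = DMSO basal wells and 100% = positive control agonist at 10 µM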). The method in brief:
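Fluorescence from CCF4 substrate cleavage by beta-lactamase reporter, read 2 hrs at RT, measured agonist activity. Compounds were tested with 18 hrs exposure at 37 C. Concentration-response data fitted to Hill equation.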

A short description of assay [4]: qHTS assay for small molecule antagonists of peroxisome proliferator-activated receptor delta signaling (AID 588535; active = well fitted inhibition curve with a large enough effect in the signal ratio, with a control signal flat, not every such curve was filed as active; the % refers to the signal ratio;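 for max response: cells co-treated with a PPAR-delta agonist as stimulator during compound exposure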). The note with it: HEK293T PPARd-UAS-bla, beta-lactamase FRET ratio, 18 h; 460 nm channel. The method in brief:
(§1)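 HEK293T PPAR-delta-UAS-bla cells, 4000/well, 2% charcoal/dextran FBS; 5 h 37 C; cpd titration; 18 h 37 C; CCF4 2 h RT; FI 460/530 nm; Hill fit → IC50, efficacy.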

The target in assay [5] is Peroxisome proliferator-activated receptor delta (Homo sapiens) (UniProt Q03181). The assay is described as above. In a few lines: as §1
Chain of Peroxisome proliferator-activated receptor delta (Homo sapiens) (Q03181 whole entry, looked up): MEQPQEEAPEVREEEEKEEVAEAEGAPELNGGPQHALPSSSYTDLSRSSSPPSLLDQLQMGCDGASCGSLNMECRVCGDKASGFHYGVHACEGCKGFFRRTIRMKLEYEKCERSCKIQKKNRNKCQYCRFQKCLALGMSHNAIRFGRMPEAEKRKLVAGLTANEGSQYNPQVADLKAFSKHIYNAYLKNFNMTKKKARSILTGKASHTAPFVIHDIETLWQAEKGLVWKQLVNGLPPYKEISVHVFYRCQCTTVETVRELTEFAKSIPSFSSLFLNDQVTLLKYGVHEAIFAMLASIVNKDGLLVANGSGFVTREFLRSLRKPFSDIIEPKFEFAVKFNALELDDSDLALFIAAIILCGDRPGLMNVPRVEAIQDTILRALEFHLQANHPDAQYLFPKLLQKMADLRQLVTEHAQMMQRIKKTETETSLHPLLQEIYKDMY
Assay [6] concerns the target Retinoic acid receptor RXR-alpha (Homo sapiens) (UniProt P19793). Description: qHTS assay for small molecule agonists of retinoid X receptor alpha signaling (AID 588544; calls by dose curve;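 note: 0% = DMSO basal wells and 100% = reference agonist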).
Assay [7] addresses Thyroid hormone receptor beta (Homo sapiens) (UniProt P10828). Nature of the assay: qHTS assay for small molecule agonists of thyroid hormone receptor beta signaling (AID 588545; calls by dose curve). The method in brief:
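In this cell-based screen, titrated compounds act on HEK 293 cells held in medium with 2% charcoal/dextran FBS, NEAA and pyruvate for 18 hrs at 37 C. Responses are expressed relative to T3 (10 nM) as 100% and basal DMSO as 0%.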

Assay [8] can be described thus: qHTS assay for small molecule antagonists of retinoid X receptor alpha signaling (AID 588546; active = well fitted inhibition curve with a large enough effect in the signal ratio, with a control signal flat, not every such curve was filed as active; the % refers to the signal ratio;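 note: cells stimulated with 9-cis-retinoic acid as agonist; % is set by controls: 0 for no effect and ±100 for the full control effect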). The conditions noted are these: HEK293T RXRa-UAS-bla, beta-lactamase ratio, antagonist mode; measured here: W530 green channel, cytotoxicity proxy. The method in brief:
(§2)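 Beta-lactamase reporter inhibition, read as CCF4 fluorescence ratio (ex 405, em 460/530 nm) after 2 h at RT. HEK293T UAS-bla cells, 2500/well, were stimulated with 9-cis-RA at 500 or 100 nM final alongside test compound for 18 h at 37 C.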

In assay [9] the target is Retinoic acid receptor RXR-alpha (Homo sapiens) (UniProt P19793). Described as above. The conditions noted are these: HEK293T RXRa-UAS-bla, beta-lactamase ratio, antagonist mode. In a few lines:
as §2

Assay [10] has as its target Thyroid hormone receptor beta (Homo sapiens) (UniProt P10828). Nature of the assay: qHTS assay for small molecule antagonists of thyroid hormone receptor beta signaling (AID 588547; active = well fitted inhibition curve with a large enough effect in the signal ratio, with a control signal flat, not every such curve was filed as active; the % refers to the signal ratio;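 note: cells stimulated with 0.4 nM T3 agonist during compound exposure; series mostly up to about 77 µM; % is set by controls: 0 for no effect and ±100 for the full control effect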). The note with it: TR-UAS-bla HEK293, beta-lactamase ratio, antagonist mode, 18 h. The method in brief: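 Inhibition of T3-driven (0.4nM final) beta-lactamase reporter activity was measured over 0.59 nM to 92 uM compound after 18 h at 37 C. The cells were GripTite HEK293 TR-UAS-bla in charcoal/dextran-stripped serum, with CCF4 ratio read-out and IC50 from Hill fits.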

A short description of assay [11]: qHTS assay for environmental chemicals that activate the Aryl hydrocarbon Receptor (AhR) signaling pathway (AID 651777). Note: % of control where 0% means no effect; nearly all actives have a fitted effect of over 15% in size. The conditions noted are these: 1A2-DRE human hepatoma cells, luciferase, 24 h; activation: stronger effect = higher value. In a few lines: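 Reporter gene assay: hepatoma cells with DRE/CYP1A2-luciferase, 24 hr compound incubation at 37 C, 5% CO2, luminescence after One-Glo (30 min, RT).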

For assay [12], the target named is Peroxisome proliferator-activated receptor alpha (Homo sapiens) (UniProt Q07869). Nature of the assay: qHTS assay for small molecule agonists of the peroxisome proliferator-activated receptor alpha (PPARalpha) signaling pathway (AID 651778). Note: % of control where 0% means no effect. The note with it: PathHunter PPARalpha complementation, chemiluminescence, 6 h; max response: stronger effect = higher value. The method in brief: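 Chemiluminescence from complemented enzyme reported PPARalpha activation in cells after 6 hr of compound treatment at 37 C. The detection reagent was incubated for 60 min at room temperature, and compounds were scored as agonists.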
Chain of Peroxisome proliferator-activated receptor alpha (Homo sapiens) (Q07869 whole entry, looked up): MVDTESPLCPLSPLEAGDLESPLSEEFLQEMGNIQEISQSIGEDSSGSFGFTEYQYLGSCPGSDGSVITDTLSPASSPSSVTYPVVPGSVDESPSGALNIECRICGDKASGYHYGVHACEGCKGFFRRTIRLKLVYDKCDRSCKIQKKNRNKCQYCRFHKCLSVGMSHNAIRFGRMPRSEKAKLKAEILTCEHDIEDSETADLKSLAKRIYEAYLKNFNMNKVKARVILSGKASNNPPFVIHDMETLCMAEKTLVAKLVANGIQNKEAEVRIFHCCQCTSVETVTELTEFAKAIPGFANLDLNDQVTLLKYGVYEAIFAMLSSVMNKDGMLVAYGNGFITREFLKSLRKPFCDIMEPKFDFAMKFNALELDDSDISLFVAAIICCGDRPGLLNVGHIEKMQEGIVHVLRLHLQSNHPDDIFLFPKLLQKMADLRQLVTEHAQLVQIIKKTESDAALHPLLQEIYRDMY

Assay [13] is described as follows: qHTS assay for small molecule agonists of the antioxidant response element (ARE) signaling pathway measured by Nrf2-dependant transcriptional activity (AID 720636; active = well fitted curve in the direction sought with a large enough effect in the repeat runs; an effect the other way counts as inactive or inconclusive;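 note: HepG2 cells with an ARE-driven luciferase reporter; % of control where 0% means no effect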). The method in brief: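 Nrf2-dependent transcription is measured in ARE-luc HepG2 cells: compound is applied for 16 hr at 37 C after a 6 hr attachment period, and luciferase activity is quantified by luminescence using ONE-Glo.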

Assay [14] in a line: qHTS assay for small molecule agonists of the antioxidant response element (ARE) signaling pathway measured by Nrf2-dependant transcriptional activity - cell viability counter screen (AID 720653; active = well fitted curve in the direction sought with a large enough effect in the repeat runs; an effect the other way counts as inactive or inconclusive; note: % is set by controls: 0 for no effect and ±100 for the full control effect). The note with it: ARE-bla HepG2 viability, CellTiter-Glo ATP luminescence, 16 h; max response: stronger effect = lower value. In a few lines:
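Cytotoxicity counter screen: intracellular ATP quantified by CellTiter-Glo luminescence in the same ARE-bla HepG2 plates, after 16 h compound exposure and a 2 h beta-lactamase substrate step.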

Assay [15] in a line: qHTS assay for cell viability of HEK293 cells (AID 743288). Note: % is set by controls: 0 for no effect and ±100 for the full control effect; nearly all actives have a fitted effect of over 50% in size. The note with it: ATP luminescence (CellTiter-Glo), 18 h; max response: stronger effect = lower value. The method in brief: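 Environmental chemicals tested in qHTS format against parental HEK293 cells; 18 h treatment, 37 C; read-out ATP luminescence (CellTiter-Glo), 30 min RT development.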
In assay [16] the target is Nuclear receptor subfamily 1 group I member 2 (Rattus norvegicus) (UniProt Q9R1A7). Description: qHTS assay for small molecule activators of the rat pregnane X receptor (rPXR) signaling pathway (AID 651751; call rule not given here; note: 0% is about no effect). The conditions noted are these: rPXR reporter cells, luciferase (One-Glo), 24 h.
Chain of Nuclear receptor subfamily 1 group I member 2 (Rattus norvegicus) (Q9R1A7 whole entry, looked up): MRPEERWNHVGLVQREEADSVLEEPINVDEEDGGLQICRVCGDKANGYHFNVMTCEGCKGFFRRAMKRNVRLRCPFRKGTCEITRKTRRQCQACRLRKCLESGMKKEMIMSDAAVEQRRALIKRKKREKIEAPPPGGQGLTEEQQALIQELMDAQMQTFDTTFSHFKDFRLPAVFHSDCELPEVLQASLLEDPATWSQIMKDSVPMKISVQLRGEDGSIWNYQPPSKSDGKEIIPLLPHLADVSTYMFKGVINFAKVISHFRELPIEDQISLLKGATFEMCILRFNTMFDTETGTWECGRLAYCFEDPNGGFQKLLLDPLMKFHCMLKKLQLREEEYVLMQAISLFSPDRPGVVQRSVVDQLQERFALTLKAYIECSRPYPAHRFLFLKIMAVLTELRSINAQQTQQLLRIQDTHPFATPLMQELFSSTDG
The target in assay [17] is Glucocorticoid receptor (Homo sapiens) (UniProt P04150). Nature of the assay: qHTS assay for small molecule antagonists of glucocorticoid receptor signaling (AID 588533; active = well fitted inhibition curve with a large enough effect in the signal ratio, with a control signal flat, not every such curve was filed as active; the % refers to the signal ratio;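 note: cells stimulated with 2 nM dexamethasone as agonist; % is set by controls: 0 for no effect and ±100 for the full control effect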). The method in brief:
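Antagonist-mode qHTS: compound titrations added to GRE-bla HeLa cells, then dexamethasone 2 nM final; 18 h, 37 C. CCF4 FRET fluorescence normalized to dexamethasone and DMSO; IC50 from Hill fit.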

In assay [18] the target is Peroxisome proliferator-activated receptor gamma (Homo sapiens) (UniProt P37231). Nature of the assay: qHTS assay for small molecule agonists of peroxisome proliferator-activated receptor gamma signaling (AID 588536; active = well fitted curve in the direction sought with a large enough effect in the signal ratio, with a control signal flat, not every such curve was filed as active; the % refers to the signal ratio;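 note: 0% = DMSO basal wells and 100% = rosiglitazone at 2 µM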). The method in brief: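 GeneBLAzer PPAR-gamma-UAS-bla HEK293 cells in 1% charcoal/dextran-treated FBS medium were treated 16 h at 37 C with compounds. Beta-lactamase activity was read by CCF4 ratio (460/530 nm). Response was normalized to 2 uM rosiglitazone (100%) and DMSO, then Hill-fitted for EC50 and efficacy.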
Chain of Peroxisome proliferator-activated receptor gamma (Homo sapiens) (P37231 whole entry, looked up): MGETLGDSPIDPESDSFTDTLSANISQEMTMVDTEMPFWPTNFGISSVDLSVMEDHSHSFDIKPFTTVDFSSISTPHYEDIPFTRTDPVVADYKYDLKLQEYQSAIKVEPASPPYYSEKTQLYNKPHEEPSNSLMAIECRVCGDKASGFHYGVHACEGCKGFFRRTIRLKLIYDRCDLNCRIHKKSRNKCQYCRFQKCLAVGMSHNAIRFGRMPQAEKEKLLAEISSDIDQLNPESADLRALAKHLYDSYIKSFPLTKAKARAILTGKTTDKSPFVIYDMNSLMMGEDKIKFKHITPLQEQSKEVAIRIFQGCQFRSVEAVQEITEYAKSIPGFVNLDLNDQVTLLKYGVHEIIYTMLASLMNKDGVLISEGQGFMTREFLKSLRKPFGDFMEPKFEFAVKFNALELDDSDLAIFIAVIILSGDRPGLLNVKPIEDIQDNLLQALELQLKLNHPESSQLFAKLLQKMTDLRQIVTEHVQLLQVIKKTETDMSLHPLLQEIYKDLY

Assay [19] is described as follows: qHTS assay for small molecule activators of the p53 signaling pathway (AID 651743; active = well fitted activation curve with a large enough effect in the signal ratio, not every such curve was filed as active; the % refers to the signal ratio; note: series mostly up to about 92 µM; % of control where 0% means no effect). The conditions noted are these: HCT-116 p53RE-bla, beta-lactamase FRET ratio, 16 h; activation: stronger effect = higher value. The method in brief:
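Read-out is fluorescence intensity from the LiveBLAzer B/G FRET substrate, added for 2 hours at room temperature after HCT-116 p53RE-bla cells had been incubated with compounds for 16 hours at 37 C.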

Assay [20] is described as follows: qHTS assay for cell viability of the p53RE-bla HCT-116 cell line (AID 743292). Note: % is set by controls: 0 for no effect and ±100 for the full control effect; nearly all actives have a fitted effect of over 55% in size. In a few lines:
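ATP-based luminescence, 16 h compound exposure at 37 C, p53RE-bla HCT-116 cells at 4,000/well.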

Chain of Glucocorticoid receptor (Homo sapiens) (P04150 whole entry, looked up): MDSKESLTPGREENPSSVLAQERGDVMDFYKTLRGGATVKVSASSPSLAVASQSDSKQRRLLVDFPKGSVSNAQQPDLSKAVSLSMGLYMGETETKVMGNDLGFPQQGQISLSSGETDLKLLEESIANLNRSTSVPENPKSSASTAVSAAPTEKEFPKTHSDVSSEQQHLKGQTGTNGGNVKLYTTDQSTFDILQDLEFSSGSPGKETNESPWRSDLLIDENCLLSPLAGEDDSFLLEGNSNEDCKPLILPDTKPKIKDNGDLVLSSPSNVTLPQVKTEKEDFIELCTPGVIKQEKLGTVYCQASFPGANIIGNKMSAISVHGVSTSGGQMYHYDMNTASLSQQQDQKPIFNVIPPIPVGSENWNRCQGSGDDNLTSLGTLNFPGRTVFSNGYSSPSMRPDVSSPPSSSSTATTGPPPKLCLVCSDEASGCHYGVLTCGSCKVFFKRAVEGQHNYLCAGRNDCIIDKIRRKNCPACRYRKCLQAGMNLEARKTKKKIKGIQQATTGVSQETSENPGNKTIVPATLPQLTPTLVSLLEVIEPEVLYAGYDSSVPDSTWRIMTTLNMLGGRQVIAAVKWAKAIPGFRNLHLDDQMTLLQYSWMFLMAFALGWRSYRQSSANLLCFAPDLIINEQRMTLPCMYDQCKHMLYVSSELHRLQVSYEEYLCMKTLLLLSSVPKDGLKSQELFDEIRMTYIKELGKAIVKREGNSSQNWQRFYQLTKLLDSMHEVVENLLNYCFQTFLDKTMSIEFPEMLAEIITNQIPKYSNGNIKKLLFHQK
Chain of Thyroid hormone receptor beta (Homo sapiens) (P10828 whole entry, looked up): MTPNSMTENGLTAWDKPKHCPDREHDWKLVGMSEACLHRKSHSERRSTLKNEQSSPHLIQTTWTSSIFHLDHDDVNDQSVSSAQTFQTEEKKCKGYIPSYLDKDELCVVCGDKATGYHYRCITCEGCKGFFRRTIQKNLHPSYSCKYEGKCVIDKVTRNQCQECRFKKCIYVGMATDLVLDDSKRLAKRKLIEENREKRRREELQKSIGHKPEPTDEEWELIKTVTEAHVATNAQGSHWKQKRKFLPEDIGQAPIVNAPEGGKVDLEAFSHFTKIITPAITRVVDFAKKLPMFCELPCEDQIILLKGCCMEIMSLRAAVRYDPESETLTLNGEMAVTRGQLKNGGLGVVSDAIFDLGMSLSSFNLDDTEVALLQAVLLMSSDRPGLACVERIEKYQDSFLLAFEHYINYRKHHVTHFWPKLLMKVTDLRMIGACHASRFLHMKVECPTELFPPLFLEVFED
Chain of Estrogen receptor (Homo sapiens) (P03372 whole entry, looked up): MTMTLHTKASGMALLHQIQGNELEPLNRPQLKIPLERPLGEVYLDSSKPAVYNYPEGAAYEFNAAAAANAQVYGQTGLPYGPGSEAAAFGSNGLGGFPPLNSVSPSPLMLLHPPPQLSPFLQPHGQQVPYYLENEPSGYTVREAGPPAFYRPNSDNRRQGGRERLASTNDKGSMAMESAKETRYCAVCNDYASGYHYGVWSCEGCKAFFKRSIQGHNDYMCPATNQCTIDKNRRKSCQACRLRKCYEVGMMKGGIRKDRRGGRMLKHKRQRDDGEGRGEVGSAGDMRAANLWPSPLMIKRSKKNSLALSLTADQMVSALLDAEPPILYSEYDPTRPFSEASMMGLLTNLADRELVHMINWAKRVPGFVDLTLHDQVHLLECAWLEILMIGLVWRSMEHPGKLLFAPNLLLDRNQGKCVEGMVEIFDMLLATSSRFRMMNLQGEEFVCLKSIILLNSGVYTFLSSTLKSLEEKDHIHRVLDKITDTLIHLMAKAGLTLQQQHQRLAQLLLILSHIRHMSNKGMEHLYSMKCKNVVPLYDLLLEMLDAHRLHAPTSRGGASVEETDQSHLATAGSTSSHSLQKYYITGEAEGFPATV
Chain of Retinoic acid receptor RXR-alpha (Homo sapiens) (P19793 whole entry, looked up): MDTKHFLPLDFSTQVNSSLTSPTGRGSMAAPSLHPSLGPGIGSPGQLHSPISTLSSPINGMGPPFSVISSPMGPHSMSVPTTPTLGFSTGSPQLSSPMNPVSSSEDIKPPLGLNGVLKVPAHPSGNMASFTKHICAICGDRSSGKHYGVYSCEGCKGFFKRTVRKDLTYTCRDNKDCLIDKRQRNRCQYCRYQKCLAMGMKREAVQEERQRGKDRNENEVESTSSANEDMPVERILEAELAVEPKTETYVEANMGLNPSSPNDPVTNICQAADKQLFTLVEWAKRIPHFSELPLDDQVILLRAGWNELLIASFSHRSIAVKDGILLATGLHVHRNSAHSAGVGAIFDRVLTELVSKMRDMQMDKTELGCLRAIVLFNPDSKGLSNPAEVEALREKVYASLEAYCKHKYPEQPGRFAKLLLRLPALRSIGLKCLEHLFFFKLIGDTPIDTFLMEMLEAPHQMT

Consider `CC(C)(C)OOC(C)(C)c1ccc(C(C)(C)OOC(C)(C)C)cc1`, for which the Potency result in assay [1], in assay [5], in assay [6], in assay [7] and in assay [13] was “inactive” throughout. For the same compound, the activation in [2] is -6.76% (inactive); in assay [11], 0.613% (inactive). For the same compound, in assay [3], the outcome was inactive. In addition, the max response in assay [4] was 6.63%; in assay [8] it was -15.9%; in assay [9] it was -5.44% (inactive); in assay [12], 0.719% (inactive); in assay [14], -7.74% (inactive); in assay [15], -8.57% (inactive). The max response in assay [16] is 4.08% (inactive). Moreover, in assay [10], the activity change % (negative = inhibition) is 10.7% (inactive).
Consider `CC(C)(C)C(O)C(Oc1ccc(-c2ccccc2)cc1)n1cncn1` (configuration not stated), for which the Potency entry in assay [1], in assay [17], in assay [5], in assay [18], in assay [7] and in assay [13] was “inactive” in each case. In assay [20], the Potency result is “inactive”. Moreover, the max response in [4] is -42.4%; in assay [12], 1.37% (inactive); in assay [14], -1.48% (inactive); in [15] it was -21.2% (inactive). For the same compound, the activity change % (negative = inhibition) in assay [10] was -13.8% (inactive). Moreover, the values for the activation in assay [19] and in assay [11] were 6.28% (inactive) and 0.741% (inactive), respectively.
Consider `[Ga]#[As]`, for which the Potency entry in [1], in assay [17], in [5], in [18], in assay [6] and in assay [7] was “inactive” in each case. The Potency entry in assay [20] is “inactive”. Moreover, the activation in assay [2] was 4.24% (inactive); in assay [19], -1.62% (inactive); in [11], 0.963% (inactive). Besides, in assay [3], the outcome was inactive. Further, the max response in assay [4] is 33%; in assay [8] it was -11%; in assay [9], 6.85% (inactive); in assay [12], -1.03% (inactive); in [14], -2.5% (inactive); in assay [15] it was -2.89% (inactive). For the same compound, in assay [16], the max response is -5.29% (inactive).
Turning to `O=C(NC(=O)c1c(F)cccc1F)Nc1cc(Cl)c(OC(F)(F)C(F)F)c(Cl)c1`, the Potency entry in assay [1], in [18], in [6], in [7], in assay [13] and in assay [20] was “inactive” in each case. Moreover, the figures for the activation in [2], in assay [19] and in [11] were 12.6% (inactive), -1.27% (inactive) and 0.0082% (inactive), respectively. Further, in assay [3], the outcome was inactive. Also, the max response in [8] is -11.9%; in [9], 21.4% (inactive); in [12] it was -1.91% (inactive); in assay [14], -11.1% (inactive); in assay [15] it was -28.3% (inactive); in assay [16], -0.359% (inactive). Moreover, the activity change % (negative = inhibition) in assay [10] is -14.9% (inactive).
Consider `CCOC(=O)C(Cl)Cc1cc(-n2nc(C)n(C(F)F)c2=O)c(F)cc1Cl` (configuration not stated), for which the Potency entry in assay [1], in assay [17], in assay [5], in assay [18], in [6] and in [13] was “inactive” in each case. Moreover, the Potency result in assay [20] is “inactive”. Besides, the activation in [2] was -0.667% (inactive); in assay [11], 1.53% (inactive). For the same compound, the outcome in assay [3] was inactive. The max response is 64.4% in assay [4]; 13.3% in assay [8]; -48.3% (inactive) in assay [9]; 11% (inactive) in assay [12]; -4.81% (inactive) in [14]; -19.9% (inactive) in assay [15]. Moreover, the max response in assay [16] was -2.22% (inactive). The activity change % (negative = inhibition) in assay [10] was 18.6% (inactive).
With `CCC(C)(NC(=O)c1cc(Cl)c(C)c(Cl)c1)C(=O)CCl` (configuration not stated), the Potency result in [1], in [17], in [5], in assay [18], in [7] and in [20] was “inactive” each time. Also, the results for the activation in [2], in assay [19] and in assay [11] were -7.44% (inactive), 14.9% (inactive) and 1.89% (inactive), respectively. Also, in assay [3], the call was inactive. Further, the max response is 31.6% in [4], 0.353% (inactive) in [14], -19.8% (inactive) in assay [15] and 1.32% (inactive) in [16].
